Assays:
Assay in all cases: log2 ratio of Biotin-Ahx-Ub-VS probe labelling (fragment/DMSO); higher = less target engagement (more negative = stronger competition), active = hit call of the paper (q ≤ 0.05, log2 ratio ≤ -1)
Conditions in all cases: compound concentration: 200 uM; treatment time: 3 h
USP34 = USP34 (UniProt Q70CQ2)
How it was run: (§1)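 HEK293T lysate in Tris/CHAPS/IGEPAL buffer with protease inhibitors (495 µg per sample) was given fragment at 200 µM or vehicle for 3 h, in triplicate. It then received Biotin-Ahx-Ub-VS at 0.5 µM final for 1 h. Labelled DUBs were NeutrAvidin-enriched, digested with LysC and trypsin, and run by diaPASEF LC-MS/MS. Values are average log2 fragment/vehicle ratios by unpaired t-test on global-median-normalised Spectronaut quantities of proteins with ≥2 unique peptides.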

USP36 = biological target: T1, USP36 (UniProt Q9P275)
T1 sequence (whole entry): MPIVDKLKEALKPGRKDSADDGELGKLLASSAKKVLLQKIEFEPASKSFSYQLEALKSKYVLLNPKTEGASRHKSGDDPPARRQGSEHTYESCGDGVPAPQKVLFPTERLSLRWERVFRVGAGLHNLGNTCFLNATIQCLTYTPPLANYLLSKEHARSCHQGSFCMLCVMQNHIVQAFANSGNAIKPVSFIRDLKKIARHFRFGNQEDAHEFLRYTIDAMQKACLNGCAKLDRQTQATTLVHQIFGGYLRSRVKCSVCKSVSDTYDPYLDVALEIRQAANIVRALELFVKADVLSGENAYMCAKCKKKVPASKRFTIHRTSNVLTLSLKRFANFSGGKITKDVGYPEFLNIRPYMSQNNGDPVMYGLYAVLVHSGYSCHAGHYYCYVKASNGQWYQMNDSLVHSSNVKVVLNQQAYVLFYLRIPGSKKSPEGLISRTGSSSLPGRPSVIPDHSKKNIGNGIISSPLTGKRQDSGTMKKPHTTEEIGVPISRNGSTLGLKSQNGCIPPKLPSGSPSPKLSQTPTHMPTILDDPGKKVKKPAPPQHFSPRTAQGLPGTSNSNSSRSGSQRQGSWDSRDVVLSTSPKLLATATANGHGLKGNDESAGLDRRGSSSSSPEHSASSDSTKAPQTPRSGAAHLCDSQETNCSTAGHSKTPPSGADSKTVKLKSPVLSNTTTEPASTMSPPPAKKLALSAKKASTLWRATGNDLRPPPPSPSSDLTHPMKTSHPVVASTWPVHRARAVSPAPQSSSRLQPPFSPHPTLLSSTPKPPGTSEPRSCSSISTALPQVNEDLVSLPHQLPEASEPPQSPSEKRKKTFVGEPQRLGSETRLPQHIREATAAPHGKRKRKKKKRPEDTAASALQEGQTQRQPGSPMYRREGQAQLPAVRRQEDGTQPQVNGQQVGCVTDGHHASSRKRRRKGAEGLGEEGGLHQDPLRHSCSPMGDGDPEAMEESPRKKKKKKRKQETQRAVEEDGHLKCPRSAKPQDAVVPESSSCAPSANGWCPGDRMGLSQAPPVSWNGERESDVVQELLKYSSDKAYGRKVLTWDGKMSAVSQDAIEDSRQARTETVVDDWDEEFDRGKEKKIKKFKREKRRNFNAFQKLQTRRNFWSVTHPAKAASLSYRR
How it was run: as §1

USP38 = biological target: T2, USP38 (UniProt Q8NB14)
T2 sequence (whole entry): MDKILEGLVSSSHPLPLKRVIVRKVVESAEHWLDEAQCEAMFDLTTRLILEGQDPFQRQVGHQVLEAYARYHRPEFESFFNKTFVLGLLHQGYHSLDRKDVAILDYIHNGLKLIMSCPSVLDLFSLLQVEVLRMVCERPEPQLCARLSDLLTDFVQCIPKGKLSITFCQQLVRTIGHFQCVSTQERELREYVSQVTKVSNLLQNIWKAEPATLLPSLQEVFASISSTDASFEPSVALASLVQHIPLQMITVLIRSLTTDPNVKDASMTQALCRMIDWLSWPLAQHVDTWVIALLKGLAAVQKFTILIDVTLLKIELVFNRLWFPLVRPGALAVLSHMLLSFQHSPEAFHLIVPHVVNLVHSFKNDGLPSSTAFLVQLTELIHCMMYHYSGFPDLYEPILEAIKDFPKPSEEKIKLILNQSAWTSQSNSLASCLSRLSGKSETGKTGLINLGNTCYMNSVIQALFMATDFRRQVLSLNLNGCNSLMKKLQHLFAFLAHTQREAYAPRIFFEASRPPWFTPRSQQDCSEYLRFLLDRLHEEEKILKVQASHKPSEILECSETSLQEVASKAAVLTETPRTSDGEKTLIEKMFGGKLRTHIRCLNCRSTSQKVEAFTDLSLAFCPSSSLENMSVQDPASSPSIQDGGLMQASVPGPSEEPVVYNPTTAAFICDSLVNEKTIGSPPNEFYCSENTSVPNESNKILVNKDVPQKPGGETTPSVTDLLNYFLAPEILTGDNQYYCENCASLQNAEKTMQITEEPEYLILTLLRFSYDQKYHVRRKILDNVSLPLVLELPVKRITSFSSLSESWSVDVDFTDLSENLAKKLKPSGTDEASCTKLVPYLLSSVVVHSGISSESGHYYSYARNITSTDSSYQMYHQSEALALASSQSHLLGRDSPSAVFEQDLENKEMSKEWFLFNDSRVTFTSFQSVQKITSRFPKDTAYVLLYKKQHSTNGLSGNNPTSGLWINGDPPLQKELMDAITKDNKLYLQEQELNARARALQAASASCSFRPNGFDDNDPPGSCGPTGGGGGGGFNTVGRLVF
How it was run: as §1

USP39 = biological target: T3, USP39 (UniProt Q53GS9)
T3 sequence (whole entry): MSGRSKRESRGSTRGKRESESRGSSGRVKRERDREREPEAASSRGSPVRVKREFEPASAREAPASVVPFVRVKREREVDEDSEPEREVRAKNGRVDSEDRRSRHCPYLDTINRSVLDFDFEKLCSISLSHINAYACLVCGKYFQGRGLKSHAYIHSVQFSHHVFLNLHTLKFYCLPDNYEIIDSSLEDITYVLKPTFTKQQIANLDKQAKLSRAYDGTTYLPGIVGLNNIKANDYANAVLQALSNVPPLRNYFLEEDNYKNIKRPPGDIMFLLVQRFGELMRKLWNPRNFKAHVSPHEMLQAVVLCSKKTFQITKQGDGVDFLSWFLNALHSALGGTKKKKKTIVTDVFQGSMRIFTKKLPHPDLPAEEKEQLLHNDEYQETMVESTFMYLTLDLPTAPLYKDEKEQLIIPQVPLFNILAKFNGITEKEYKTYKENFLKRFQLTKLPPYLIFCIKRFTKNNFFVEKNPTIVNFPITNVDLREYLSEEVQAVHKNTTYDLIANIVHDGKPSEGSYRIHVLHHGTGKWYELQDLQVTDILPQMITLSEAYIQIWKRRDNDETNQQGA
How it was run: as §1

USP4 = biological target: T4, USP4 (UniProt Q13107)
T4 sequence (whole entry): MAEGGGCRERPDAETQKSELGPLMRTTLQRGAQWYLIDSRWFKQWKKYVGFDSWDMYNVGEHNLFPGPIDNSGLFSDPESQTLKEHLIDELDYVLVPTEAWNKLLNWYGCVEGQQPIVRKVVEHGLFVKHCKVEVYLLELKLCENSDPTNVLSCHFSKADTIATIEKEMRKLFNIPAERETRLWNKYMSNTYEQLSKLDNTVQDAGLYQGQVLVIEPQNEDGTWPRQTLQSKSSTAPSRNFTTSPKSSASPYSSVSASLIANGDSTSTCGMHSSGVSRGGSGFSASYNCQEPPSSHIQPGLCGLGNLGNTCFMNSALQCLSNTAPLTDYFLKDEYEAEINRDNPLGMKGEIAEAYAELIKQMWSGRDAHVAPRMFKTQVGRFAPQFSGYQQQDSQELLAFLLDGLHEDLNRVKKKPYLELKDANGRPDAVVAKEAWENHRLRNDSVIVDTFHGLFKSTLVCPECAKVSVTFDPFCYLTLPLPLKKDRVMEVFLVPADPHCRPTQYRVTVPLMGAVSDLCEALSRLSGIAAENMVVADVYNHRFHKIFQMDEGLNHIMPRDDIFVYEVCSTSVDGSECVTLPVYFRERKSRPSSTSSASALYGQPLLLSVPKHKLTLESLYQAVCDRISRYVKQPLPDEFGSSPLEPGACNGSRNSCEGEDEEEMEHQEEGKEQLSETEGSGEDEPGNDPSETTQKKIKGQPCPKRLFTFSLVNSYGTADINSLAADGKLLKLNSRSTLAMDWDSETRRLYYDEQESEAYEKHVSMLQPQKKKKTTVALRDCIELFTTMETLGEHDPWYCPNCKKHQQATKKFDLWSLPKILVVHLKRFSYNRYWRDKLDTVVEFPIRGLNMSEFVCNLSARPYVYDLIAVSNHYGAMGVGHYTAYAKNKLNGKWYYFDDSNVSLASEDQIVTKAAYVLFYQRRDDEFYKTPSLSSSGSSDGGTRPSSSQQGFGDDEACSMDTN
How it was run: as §1

Measured: log2 ratio of Biotin-Ahx-Ub-VS probe labelling

Chain of USP34 (Q70CQ2 whole entry, the tested form may be a part): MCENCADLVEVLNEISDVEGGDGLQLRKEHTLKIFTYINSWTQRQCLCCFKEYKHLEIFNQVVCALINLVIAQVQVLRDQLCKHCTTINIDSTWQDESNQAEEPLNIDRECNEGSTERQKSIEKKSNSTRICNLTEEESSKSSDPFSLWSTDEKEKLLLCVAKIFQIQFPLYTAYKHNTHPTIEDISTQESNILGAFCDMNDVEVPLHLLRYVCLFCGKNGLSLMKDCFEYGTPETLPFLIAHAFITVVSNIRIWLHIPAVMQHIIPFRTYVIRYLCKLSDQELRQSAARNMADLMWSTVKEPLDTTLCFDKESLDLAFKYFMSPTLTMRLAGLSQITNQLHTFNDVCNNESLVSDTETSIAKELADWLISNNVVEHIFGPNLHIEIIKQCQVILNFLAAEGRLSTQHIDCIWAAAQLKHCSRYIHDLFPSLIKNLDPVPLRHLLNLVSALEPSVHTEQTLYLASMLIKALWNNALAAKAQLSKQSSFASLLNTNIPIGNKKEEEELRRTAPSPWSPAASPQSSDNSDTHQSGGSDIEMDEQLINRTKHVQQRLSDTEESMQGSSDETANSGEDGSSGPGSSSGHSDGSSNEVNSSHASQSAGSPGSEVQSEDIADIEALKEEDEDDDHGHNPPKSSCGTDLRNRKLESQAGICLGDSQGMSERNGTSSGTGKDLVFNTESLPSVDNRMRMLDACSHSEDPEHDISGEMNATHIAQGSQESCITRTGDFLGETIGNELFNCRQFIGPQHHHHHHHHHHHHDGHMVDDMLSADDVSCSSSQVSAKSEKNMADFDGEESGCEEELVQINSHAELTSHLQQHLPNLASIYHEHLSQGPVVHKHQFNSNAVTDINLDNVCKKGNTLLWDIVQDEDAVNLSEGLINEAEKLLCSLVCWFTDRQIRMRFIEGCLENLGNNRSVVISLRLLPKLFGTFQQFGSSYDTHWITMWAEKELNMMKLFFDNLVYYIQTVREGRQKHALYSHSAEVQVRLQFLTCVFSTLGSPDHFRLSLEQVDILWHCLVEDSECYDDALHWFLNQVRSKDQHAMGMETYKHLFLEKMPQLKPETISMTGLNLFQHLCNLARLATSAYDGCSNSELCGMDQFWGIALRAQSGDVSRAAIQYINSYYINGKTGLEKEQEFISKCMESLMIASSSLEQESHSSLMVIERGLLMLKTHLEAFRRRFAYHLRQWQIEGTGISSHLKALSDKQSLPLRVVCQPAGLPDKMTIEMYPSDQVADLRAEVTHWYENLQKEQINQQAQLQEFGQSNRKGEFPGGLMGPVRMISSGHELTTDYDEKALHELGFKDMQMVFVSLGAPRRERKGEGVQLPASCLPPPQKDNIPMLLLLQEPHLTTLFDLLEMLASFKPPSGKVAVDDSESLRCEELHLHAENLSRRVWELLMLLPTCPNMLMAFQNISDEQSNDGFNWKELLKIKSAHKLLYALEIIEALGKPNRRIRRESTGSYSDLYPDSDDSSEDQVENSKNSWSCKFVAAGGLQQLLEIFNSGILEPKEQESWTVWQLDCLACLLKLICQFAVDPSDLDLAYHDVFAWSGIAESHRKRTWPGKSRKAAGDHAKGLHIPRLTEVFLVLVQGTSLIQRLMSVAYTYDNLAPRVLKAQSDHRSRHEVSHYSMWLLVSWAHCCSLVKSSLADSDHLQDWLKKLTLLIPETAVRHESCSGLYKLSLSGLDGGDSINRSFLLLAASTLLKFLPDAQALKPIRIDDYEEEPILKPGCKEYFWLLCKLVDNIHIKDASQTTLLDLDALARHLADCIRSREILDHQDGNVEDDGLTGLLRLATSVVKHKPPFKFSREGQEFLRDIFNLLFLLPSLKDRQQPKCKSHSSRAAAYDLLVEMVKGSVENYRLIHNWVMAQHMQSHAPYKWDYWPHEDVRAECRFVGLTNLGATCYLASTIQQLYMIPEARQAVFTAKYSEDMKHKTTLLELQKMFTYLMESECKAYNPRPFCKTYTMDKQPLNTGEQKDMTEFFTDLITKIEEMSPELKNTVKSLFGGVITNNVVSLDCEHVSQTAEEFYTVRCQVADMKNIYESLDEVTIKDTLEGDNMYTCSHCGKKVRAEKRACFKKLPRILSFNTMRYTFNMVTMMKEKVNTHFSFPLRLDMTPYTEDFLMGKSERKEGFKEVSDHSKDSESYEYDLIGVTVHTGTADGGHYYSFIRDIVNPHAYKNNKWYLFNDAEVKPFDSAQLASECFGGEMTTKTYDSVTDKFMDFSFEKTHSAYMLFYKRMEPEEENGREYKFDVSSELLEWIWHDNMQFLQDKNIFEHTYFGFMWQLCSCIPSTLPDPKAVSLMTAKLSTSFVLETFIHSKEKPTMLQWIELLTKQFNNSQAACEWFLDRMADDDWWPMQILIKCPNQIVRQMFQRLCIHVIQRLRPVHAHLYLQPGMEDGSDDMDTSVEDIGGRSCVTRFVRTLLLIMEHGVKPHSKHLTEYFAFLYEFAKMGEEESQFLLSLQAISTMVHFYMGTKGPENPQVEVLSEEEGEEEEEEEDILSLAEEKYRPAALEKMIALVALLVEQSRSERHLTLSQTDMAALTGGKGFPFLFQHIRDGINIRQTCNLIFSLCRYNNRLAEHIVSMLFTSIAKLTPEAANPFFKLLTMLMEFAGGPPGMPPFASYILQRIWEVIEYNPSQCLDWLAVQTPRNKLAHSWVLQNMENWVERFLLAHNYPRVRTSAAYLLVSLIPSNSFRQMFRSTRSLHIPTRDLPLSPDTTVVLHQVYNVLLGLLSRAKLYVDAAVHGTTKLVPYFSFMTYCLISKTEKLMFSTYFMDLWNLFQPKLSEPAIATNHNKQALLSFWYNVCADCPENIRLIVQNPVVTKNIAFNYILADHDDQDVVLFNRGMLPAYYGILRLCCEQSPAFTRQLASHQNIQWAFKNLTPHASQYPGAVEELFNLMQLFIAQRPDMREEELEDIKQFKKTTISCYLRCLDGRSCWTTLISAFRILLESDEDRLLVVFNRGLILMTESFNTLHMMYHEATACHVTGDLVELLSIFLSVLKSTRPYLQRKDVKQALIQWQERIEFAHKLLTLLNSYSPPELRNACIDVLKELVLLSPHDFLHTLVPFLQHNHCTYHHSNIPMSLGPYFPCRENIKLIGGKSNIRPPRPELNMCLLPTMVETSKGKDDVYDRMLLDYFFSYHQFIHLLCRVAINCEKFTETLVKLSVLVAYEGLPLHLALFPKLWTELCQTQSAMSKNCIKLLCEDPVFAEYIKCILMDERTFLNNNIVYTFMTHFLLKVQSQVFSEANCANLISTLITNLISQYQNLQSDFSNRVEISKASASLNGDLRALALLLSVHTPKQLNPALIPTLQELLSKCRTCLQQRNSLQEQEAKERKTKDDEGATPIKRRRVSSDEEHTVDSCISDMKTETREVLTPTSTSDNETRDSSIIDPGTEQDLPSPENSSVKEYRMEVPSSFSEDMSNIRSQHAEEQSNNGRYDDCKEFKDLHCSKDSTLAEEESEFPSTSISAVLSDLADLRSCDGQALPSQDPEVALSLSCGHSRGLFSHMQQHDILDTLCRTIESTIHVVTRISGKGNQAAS

Cc1nc(CNC(=O)CCl)c2ccccn12.Cl
inactive: USP34 -0.0794 | USP36 -0.09 | USP38 -0.0607 | USP39 0.302 | USP4 -0.0724
